The source of these data is PubChem BioAssay (NCI).

Each structure is given as a SMILES string. Where “and” joins values, the source holds several entries; their conditions need not be identical. Equal entries are not always repeated. About 83,000 compounds went through this panel and 20% of them were active in at least one assay; those are over-represented in the sample as a whole.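 96-well plates, one dose, 48 hours. Percent growth reported; active if below 10.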 Values without a mark were called inactive. Calls of active or inactive are those of the source. Where a SMILES comes first, the peptide text is derived from it. The star is where a group is joined. Trt = c1ccc(C(c2ccccc2)(c2ccccc2)*)cc1; Cbz = O=C(OCc1ccccc1)*

The first experiment has as its system HS 578T breast. Put plainly: NCI-60 one-dose screen, 48 h (100 = growth as untreated, 0 = no growth, -100 = all killed). The settings on record: 10 µM. On the procedure: Growth inhibition of the HS 578T human tumor cell line is measured as a screen for anti-cancer activity. Cells are grown in 96 well plates and exposed to the test compound for 48 hours. Compounds are tested at a single concentration, which is 10^-5 M for most compounds. The reported endpoint is percent growth (GI% or GIPRCNT), where numbers from 0 - 100% represent growth inhibition, and numbers from -100% - 0 represent cell death. For example, a value of 40 represents 60% growth inhibition. A value of 0 means no net growth occurred over the course of the experiment. A value of -40 indicates 40% of cells at the beginning of the experiment died by the end of the experiment. A value of -100 means all cells are dead at the end of the experiment.
NCI-60 Human Tumor Cell Lines Screen was performed using the standard one-dose NCI protocol, which is described in more detail at https://dtp.cancer.gov/discovery_development/nci-60/default.htm.
Compounds with GIPRCNT values below 10 were considered active. Activity score was based on GIPRCNT using the following formula: […]
Score is 0 for GIPRCNT values of 100 or above, 50 for GIPRCNT values of 0, and 100 for GIPRCNT values of -100.
In the case of `O=C(O)c1c(Cl)c(Cl)c(Cl)c(Cl)c1-c1c2cc(I)c(=O)c(I)c-2oc2c(I)c(O)c(I)cc12`, the growth is 107% and 93.5%.
As to `O=C(Nc1c(Cl)cccc1Cl)Oc1cccc2cccnc12`, the growth was 90.6%.
Still for that read-out and setting: the result for `CN(C)C(=O)c1ccc(SC(=S)NCc2ccccc2)cc1` reads 116%; that for `COc1ccc(-c2cscc2N)cc1`, 106%.

The experiment is the same for the next values; noted with them: 10 µM unless noted.
Regarding `N#CC1C(=O)SC2c3ccccc3C(=O)c3ccccc3C12` (stereo not given), the growth is 96.2%.
As to `Cc1ccc(NS(=O)(=O)c2ccc(C)cc2)cc1`, the growth was 98.9% and 111%.
For `C=CCOc1ccc(N=NC(C#N)C#N)cc1`, the growth was 88.6%.
`O=C(Nc1ccc(F)cc1)ON=C1CCCCC1`: the growth was 99% [100 µM].
Regarding `NC(=O)/C=C/C(=O)c1c(Cl)cccc1Cl`, the growth is -7.11% (active).
Turning to `COC(=O)C(CSC(c1ccccc1)(c1ccccc1)c1ccccc1)NC(=O)C(CC(N)=O)NC(=O)OCc1ccccc1` (stereo not drawn) (Cbz-Asn-Cys(Trt)-OMe; configuration not given here), the growth is -20.4% (active).
For the compound `CN(C)CCOc1ccc2c(c1)C(=O)/C(=C\c1ncc([N+](=O)[O-])n1C)C2`, the growth was 21.1%.
Turning to `O=C1OCc2cccc3cccc1c23`, the growth is 102%.
As to `O=C(O)C1C2CC3C(OC(=O)C31)C2Br` (stereo not given), the growth is 93.4% and 95.7%.
In the case of `COC(=O)c1nc(=S)[nH]c(C(=O)OC)c1C(=O)c1ccccn1`, the growth is 70.1%.
Turning to `CCCCCCCCCCCCCCNCc1ccccc1`, the growth was 95%.
`COc1ccc2nc3cc(Cl)ccc3c(NCCNc3c4ccc(Cl)cc4nc4ccc(OC)cc34)c2c1`: the growth was -34.9% (active).
For the compound `NC(=S)N/N=C\c1nccc2c(C(F)(F)C(F)(F)C(F)(F)F)cccc12`, the growth is 50.7%.
On to `O=[N+]([O-])c1ccc(N=Nc2ccc(O)cc2O)cc1`, for which the growth was 51.8%.
With `COc1ccccc1OC(=O)Oc1ccccc1OC`, the growth is 92.4% and 102%.
`CCN(CC)CC(C)(C)C(=O)/C=C/c1ccc(Cl)c(Cl)c1`: the growth is 10.2%.
For `Cc1ccc2nc(-[n+]3cc4ccccc4cc3C)ccc2c1`, the growth was 67.3%.
On to `Oc1c(Br)cc(Cl)cc1C(c1cc(Cl)cc(Br)c1O)C(Cl)(Cl)Cl`, for which the growth is 21.2%.
On the same count and under the same terms, under `O=C1c2ccccc2C(=O)N1c1ccccc1` stands 119%.
With `N#CSCc1ccc(CSC#N)c(Cl)c1`, the growth was 94.1%.
Take `C[N+](C)=c1ccc2nc3c(cc(NCCCNc4cc5oc6cc(=[N+](C)C)ccc-6nc5c5ccccc45)c4ccccc43)oc-2c1`: the growth was 87.4%.
Turning to `O=C1NC(=O)/C(=C/C=C/c2ccccc2)S1`, the growth is 93.3%.
Take `NC(N)=N/N=C/c1ccc([N+](=O)[O-])o1`: the growth is 105%.
Consider `N#CSCc1ccc(Cl)c(CSC#N)c1`, for which the growth is 49%.
For `O=C(/C=C\c1cc(Br)ccc1O)/C=C/c1cc(Br)ccc1O`, the growth is 37.8%.
The same measure, in the same setting: under `CCCCCC(CCCCC)C(=O)O` stands 104%; under `CC1(C)CC([P+](c2ccccc2)(c2ccccc2)c2ccccc2)=NN1`, 72.1%; under `Cn1c2c(c3ccccc31)CCN1C[C@@H]3CCCC[C@H]3C[C@@H]21`, -16.9% (active).
Regarding `O=[N+]([O-])c1ccc2c(N=Nc3ccc4ccccc4c3O)c(O)cc(S(=O)(=O)O)c2c1`, the growth was 105%.
For `CCCCCCCCCCCCCCCC[N+](C)(CCO)Cc1cnc[nH]1` (stereo not given), the growth is -19.4% (active).
For the compound `COC(=O)[C@@]12OC[C@]34[C@H]([C@@H](O)[C@@H]1O)[C@@]1(C)[C@H](O)C(=O)C=C(C)[C@@H]1C[C@H]3OC(=O)C(OC(C)=O)[C@@H]24` (stereo not given in full), the growth was -33% (active).
Still for that read-out and setting: under `Cc1ccc2nc(C[n+]3ccc4ccccc4c3)ccc2c1` stands 90.8%.

Staying with this experiment, now noted: 100 µM.
Take `O=C(O)c1c(Cl)c(Cl)c(Cl)c(Cl)c1-c1c2cc(I)c(=O)c(I)c-2oc2c(I)c(O)c(I)cc12`: the growth was 27.5%.
Regarding `O=C(Nc1c(Cl)cccc1Cl)Oc1cccc2cccnc12`, the growth was 46.6%.
As to `CN(C)C(=O)c1ccc(SC(=S)NCc2ccccc2)cc1`, the growth was 45.7%.
Same read-out and setting: the result for `COc1ccc(-c2cscc2N)cc1` reads 88.2%.
